Measurements reported in PubChem BioAssay (NCATS).
“And” between values parts separate entries of the source, which are not always exact repeats. Equal values may be shown once. Records with an inconclusive call do not appear. The source made the active and inactive calls. Unless noted, calls come from the whole dose curve; as a rule, active = well fitted curve in the direction sought with a large enough effect; inconclusive = small, poorly fitted or top-dose-only effect, or another doubt; inactive = no such curve, though single readings can be large; an effect the other way counts as inactive or inconclusive.

What was measured:
[1] = Cell Viability - LYMP2-025 (AID 976); note: potency is the fitted concentration of half-maximal effect
Method in brief: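 Human lymphoblastoid LYMP2-025 cells, 2500/well, exposed 24 h at 37 C in complete medium in 1536-well qHTS. Viability as cellular ATP by CellTiter-Glo luminescence; AC50 from Hill fits of concentration-response data.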

[2] = Cell Viability - LYMP2-002 (AID 977);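 note: compound exposure lasted 24 h at 37 °C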; note: potency is the fitted concentration of half-maximal effect
Method in brief: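 Human lymphoblastoid LYMP2-002 cells, 2500 per well, exposed to compounds for 24 h at 37 C in complete medium; viability read as intracellular ATP by CellTiter-Glo luminescence, AC50 from Hill fits.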

[3] = Cell Viability - LYMP2-006 (AID 978); note: nearly all actives have a fitted effect of over 60% in size; note: potency is the fitted concentration of half-maximal effect
Method in brief: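 Concentration-dependent loss of intracellular ATP in a human lymphoblastoid line after 24 hr treatment at 37 C was measured by CellTiter-Glo luminescence, with AC50 values obtained from standard Hill-equation modelling.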

[4] = Cell Viability - LYMP2-007 (AID 979);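 note: cells exposed to compound for 24 h before reading; nearly all actives have a fitted effect of over 60% in size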; note: potency is the fitted concentration of half-maximal effect
Method in brief: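 Human lymphoblastoid LYMP2-007 cells (2500/well) preincubated 5 h at 37 C, then treated 24 h at 37 C in complete medium. Viability by CellTiter-Glo ATP luminescence after 30 min at room temperature; AC50 from Hill fits.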

[5] = Cell Viability - LYMP2-012 (AID 982);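 note: cellular ATP by luciferase luminescence where a drop means cytotoxicity; cells exposed to compound for one day before reading; nearly all actives have a fitted effect of over 55% in size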; note: potency is the fitted concentration of half-maximal effect
[6] = Cell Viability - LYMP2-014 (AID 983); note: nearly all actives have a fitted effect of over 50% in size; note: potency is the fitted concentration of half-maximal effect
Method in brief: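 LYMP2-014 human lymphoblastoid cells, 2500/well, treated 24 h at 37 C in complete medium; viability by CellTiter-Glo ATP luminescence after 30 min at room temperature. AC50 from Hill fits of qHTS concentration-response; tetraoctylammonium bromide positive control.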

[7] = Cell Viability - LYMP2-016 (AID 984); note: nearly all actives have a fitted effect of over 55% in size; note: potency is the fitted concentration of half-maximal effect
Method in brief: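 Acute toxicity in a Coriell human lymphoblastoid line is scored as loss of intracellular ATP over 24 h of treatment in complete medium. CellTiter-Glo signal is fitted across concentrations with the Hill equation to give AC50.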

[8] = Cell Viability - LYMP2-018 (AID 985);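 note: compound exposure lasted 24 hr at 37 °C; nearly all actives have a fitted effect of over 50% in size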; note: potency is the fitted concentration of half-maximal effect
Method in brief: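 Human lymphoblastoid LYMP2-018 cells, 2500/well, settled 5 hr at 37 C then exposed to compound 24 hr at 37 C; intracellular ATP measured by CellTiter-Glo luminescence. AC50 from Hill-equation concentration-response fits.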

[9] = Cell Viability - LYMP2-020 (AID 986); note: nearly all actives have a fitted effect of over 55% in size; note: potency is the fitted concentration of half-maximal effect
Method in brief: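 Human lymphoblastoid LYMP2-020 cells (2500/well) preincubated 5 h at 37 C, then treated 24 h at 37 C. Viability measured as intracellular ATP by CellTiter-Glo luminescence after 30 min at room temperature; AC50 from Hill fits.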

[10] = Cell Viability - LYMP2-022 (AID 987); note: nearly all actives have a fitted effect of over 55% in size; note: potency is the fitted concentration of half-maximal effect
Method in brief: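 LYMP2-022 lymphoblastoid cells (2500/well, complete medium) were treated with compounds for 24 hours at 37 C; intracellular ATP was then read by CellTiter-Glo luminescence after 30 min at room temperature. AC50 values were derived from Hill-equation fits.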

[11] = Cell Viability - LYMP2-024 (AID 988); note: nearly all actives have a fitted effect of over 60% in size; note: potency is the fitted concentration of half-maximal effect
Method in brief: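 Human lymphoblastoid LYMP2-024 cells (2500/well) rested 5 hr, then treated with compound for 24 hr at 37 C in complete medium. Viability was measured as intracellular ATP by CellTiter-Glo luminescence. AC50 values came from Hill-equation fits.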

[12] = Cell Viability - LYMP2-026 (AID 989); note: nearly all actives have a fitted effect of over 50% in size; note: potency is the fitted concentration of half-maximal effect
Method in brief: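 Human lymphoblastoid LYMP2-026 cells, 2500/well, exposed to compound 24 h at 37 C in complete medium. Viability as intracellular ATP by CellTiter-Glo luminescence; AC50 from Hill fits of qHTS concentration-response.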

[13] = Cell Viability - LYMP1-002 - Assay at 24 hr (AID 993); note: potency is the fitted concentration of half-maximal effect
Method in brief: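 Human lymphoblastoid LYMP1-002 cells (2500/well) treated 24 h at 37 °C; viability as intracellular ATP by CellTiter-Glo luminescence. Tetraoctylammonium bromide as positive control; AC50 from Hill-equation fits of qHTS concentration-response.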

[14] = Cell Viability - LYMP1-002 - Assay at 40 hr (AID 994); note: nearly all actives have a fitted effect of over 60% in size; note: potency is the fitted concentration of half-maximal effect
Method in brief: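 LYMP1-002 human lymphoblastoid cells (2500/well, complete medium) were treated with compounds for 40 hr at 37 C. Intracellular ATP was measured by CellTiter-Glo luminescence, and AC50 values came from Hill-equation fits of concentration-response data; tetraoctylammonium bromide was the positive control.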

[15] = qHTS Assay for Lipid Storage Modulators (AID 1519; calls by dose curve; for activity change, negative = inhibition: % is set by controls: 0 for no effect and ±100 for the full control effect); conditions: Drosophila S3 cells, BODIPY lipid droplet/cell ratio, laser cytometry, cells loaded with oleic acid
Method in brief: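 Cells seeded at 5,000 per well were treated with compounds over a concentration series and loaded with oleic acid (400 uM, as added). Lipid droplet fluorescence (488 nm excitation, 500-530 nm channel) was read by laser-scanning cytometry and normalized to 20 uM Triacsin C.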

[16] = biological target: Alpha-galactosidase A (Homo sapiens) (UniProt P06280); experiment: Counterscreen for Glucocerebrosidase Inhibitors: qHTS Assay for Human alpha-Galactosidase at pH 4.5 (AID 992); note: 0% is about no effect
Method in brief: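 Concentration-response curves (0.7 nM to 77 uM final) were modeled with the Hill equation to give AC50. Reactions: 2 nM enzyme, 80 uM fluorogenic alpha-galactoside, pH 4.5 citric acid buffer, 20 min, room temperature.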

[17] = biological target: alpha-glucosidase (Oryza sativa, rice) (UniProt Q653V4); experiment: Counterscreen for Glucocerebrosidase Inhibitors: qHTS Assay for Rice alpha-Glucosidase at pH 5.0 (AID 997);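 note: 0% = full activity with enzyme and -100% = basal without enzyme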
Method in brief: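 Rice alpha-glucosidase (4 nM final) with 400 uM 4-methylumbelliferyl-alpha-D-glucopyranoside in citrate buffer pH 5.0, 20 min at room temperature, stopped at pH 10; fluorescence 365/440 nm, compounds 0.7 nM–77 uM, AC50 from Hill fits.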

[18] = biological target: DNA repair nuclease/redox regulator APEX1 (Homo sapiens) (UniProt P27695); experiment: qHTS Validation Assay for Inhibitors of the Human Apurinic/apyrimidinic Endonuclease 1 (APE1) (AID 1705;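 note: TAMRA fluorescence gain over two minutes as APE1 cuts a quenched THF abasic duplex; % is set by controls: 0 for no effect and ±100 for the full control effect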)
Method in brief: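 Endonuclease activity of human APE1 is followed as dequenching when the enzyme incises a tetrahydrofuran abasic site in a short duplex labelled 5'-TAMRA/3'-BHQ-2 (50 nM final), after 15 min enzyme–compound preincubation at room temperature.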

[19] = Counterscreen for APE1 Inhibitors: Fluorescent Dye Displacement Validation Assay (AID 1707); note: potency is the fitted concentration of half-maximal effect;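 for activity change, negative = inhibition: plate controls were ThO with dsDNA and no compound for no effect and ThO without dsDNA for full effect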
Method in brief: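 Assay buffer: Tris-HCl pH7.5 with 50mM NaCl, 2 mM MgCl2, 0.01% Tween-20. Dye 250 nM, duplex 50 nM final. Readout: decrease in ThO endpoint fluorescence, 480 nm excitation, 540 nm emission.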

[20] = measured here: cell count channel max response
[21] = measured here: lipid channel max response

Chain of Alpha-galactosidase A (Homo sapiens) (P06280 whole entry, looked up): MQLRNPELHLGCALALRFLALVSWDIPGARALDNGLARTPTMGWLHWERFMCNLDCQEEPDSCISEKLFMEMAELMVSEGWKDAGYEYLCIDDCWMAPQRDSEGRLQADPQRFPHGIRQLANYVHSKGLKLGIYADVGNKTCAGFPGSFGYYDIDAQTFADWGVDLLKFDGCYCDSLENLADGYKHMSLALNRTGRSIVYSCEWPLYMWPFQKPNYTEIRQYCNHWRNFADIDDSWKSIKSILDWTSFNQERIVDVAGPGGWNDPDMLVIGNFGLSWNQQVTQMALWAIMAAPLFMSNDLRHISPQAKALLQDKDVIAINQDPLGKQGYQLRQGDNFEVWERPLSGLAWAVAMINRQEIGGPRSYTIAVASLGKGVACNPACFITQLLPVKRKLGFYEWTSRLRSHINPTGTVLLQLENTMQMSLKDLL
Chain of DNA repair nuclease/redox regulator APEX1 (Homo sapiens) (P27695 whole entry, looked up): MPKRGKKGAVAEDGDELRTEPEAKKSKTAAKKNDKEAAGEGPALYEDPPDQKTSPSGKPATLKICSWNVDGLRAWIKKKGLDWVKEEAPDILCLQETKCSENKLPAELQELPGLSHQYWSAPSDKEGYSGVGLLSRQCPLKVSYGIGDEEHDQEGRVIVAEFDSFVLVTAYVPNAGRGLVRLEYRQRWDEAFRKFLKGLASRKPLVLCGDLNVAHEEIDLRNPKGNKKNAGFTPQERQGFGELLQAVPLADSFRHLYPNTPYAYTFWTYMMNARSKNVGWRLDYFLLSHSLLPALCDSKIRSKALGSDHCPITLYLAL

CCCc1cc(=O)[nH]c(=S)[nH]1
5.94% and 25.3%: max response [15, 21]
inactive: Potency [1] | Potency [2] | Potency [3] | Potency [4] | Potency [5] | Potency [6] | Potency [7] | Potency [8] | Potency [9] | Potency [10] | Potency [11] | Potency [12] | Potency [13] | Potency [14] | activity change, negative = inhibition ([15]; at 25.7 µM (top of the series)) 0.162% | activity change, negative = inhibition ([15]; at 57.5 µM (top of the series)) 8.07%
4.47% and 16.1%: max response [15, 20]

CCN(CC)C(=S)SSC(=S)N(CC)CC
inactive: outcome [16] | outcome [17] | Potency [18] | Potency [19]

CNC[C@H](O)c1ccc(O)c(O)c1
inactive: outcome [16] | outcome [17] | Potency [18] | Potency [19]

O=C1NC(=O)C(c2ccccc2[N+](=O)[O-])=C1Nc1ccc(O)c(Cl)c1
-39.8%: max response [15, 21]
-38.3%: max response [15, 20]
inactive: outcome [16] | outcome [17] | activity change, negative = inhibition ([15]; at 57.5 µM (top of the series)) -0.486% | Potency [18] | Potency [19]

NCCCCNCCCN
8.54%: max response [15, 21]
inactive: outcome [16] | outcome [17] | activity change, negative = inhibition ([15]; at 57.5 µM (top of the series)) 0.755% | Potency [18] | Potency [19]
7.14%: max response [15, 20]

Cc1ccc(C)c(OCCCC(C)(C)C(=O)O)c1
8.2%: max response [15, 21]
10.3%: max response [15, 20]
inactive: Potency [1] | Potency [2] | Potency [3] | Potency [4] | Potency [5] | Potency [6] | Potency [7] | Potency [8] | Potency [9] | Potency [10] | Potency [11] | Potency [12] | Potency [13] | Potency [14] | activity change, negative = inhibition ([15]; at 25.7 µM (top of the series)) 0.467%

CCCOc1ccc2nc(NC(=O)OC)[nH]c2c1
inactive: activity change, negative = inhibition ([15]; at 57.5 µM (top of the series)) 5.26%
3.19%: max response [15, 20]
11.6%: max response [15, 21]

Nc1ccc(S(N)(=O)=O)cc1
inactive: Potency [1] | Potency [2] | Potency [3] | Potency [4] | Potency [5] | Potency [6] | Potency [7] | Potency [8] | Potency [9] | Potency [10] | Potency [11] | Potency [12] | Potency [13] | Potency [14] | activity change, negative = inhibition ([15]; at 25.7 µM (top of the series)) 0.244% | activity change, negative = inhibition ([15]; at 57.5 µM (top of the series)) 10.7%
-10.4% and 15.9%: max response [15, 20]
-9.48% and 32.6%: max response [15, 21]

Oc1ccc(-c2nc(-c3ccc(F)cc3)c(-c3ccncc3)[nH]2)cc1
inactive: outcome [16] | outcome [17] | Potency [18] | Potency [19]

CN(C)c1ccc2nc3ccc(=[N+](C)C)cc-3sc2c1
active: Potency [1] 3.98 µM | Potency [2] 3.16 µM | Potency [3] 5.01 µM | Potency [4] 7.94 µM | Potency [5] 6.31 µM | Potency [6] 3.98 µM | Potency [7] 3.98 µM | Potency [8] 7.94 µM | Potency [9] 7.94 µM | Potency [10] 6.31 µM | Potency [11] 6.31 µM | Potency [12] 7.94 µM | Potency [13] 10 µM | Potency [14] 7.94 µM

O=Nc1c(-c2c(O)[nH]c3cc(Br)ccc23)[nH]c2ccccc12
active: Potency [19] 20 µM
inactive: outcome [16] | outcome [17] | Potency [18]

CCc1nc(N)nc(N)c1-c1ccc(Cl)cc1
-6.7% and 7.93%: max response [15, 20]
inactive: Potency [1] | Potency [3] | Potency [6] | Potency [7] | Potency [8] | Potency [9] | Potency [10] | Potency [12] | Potency [13] | activity change, negative = inhibition ([15]; at 25.7 µM (top of the series)) -2.49% | activity change, negative = inhibition ([15]; at 57.5 µM (top of the series)) 9.2%
active: Potency [4] 50.1 µM
-10.2% and 22.1%: max response [15, 21]
